The first assay concerns the target Sialic acid-binding Ig-like lectin 9 (Homo sapiens) (UniProt Q9Y336). The assay is described as follows: Hs-Siglec9 ALPHAscreen SOP 20170721. Also on record: scale not given: direction of the effect not stated beside the values. The following applies: 10 µM.
Chain of Sialic acid-binding Ig-like lectin 9 (Homo sapiens) (Q9Y336 whole entry): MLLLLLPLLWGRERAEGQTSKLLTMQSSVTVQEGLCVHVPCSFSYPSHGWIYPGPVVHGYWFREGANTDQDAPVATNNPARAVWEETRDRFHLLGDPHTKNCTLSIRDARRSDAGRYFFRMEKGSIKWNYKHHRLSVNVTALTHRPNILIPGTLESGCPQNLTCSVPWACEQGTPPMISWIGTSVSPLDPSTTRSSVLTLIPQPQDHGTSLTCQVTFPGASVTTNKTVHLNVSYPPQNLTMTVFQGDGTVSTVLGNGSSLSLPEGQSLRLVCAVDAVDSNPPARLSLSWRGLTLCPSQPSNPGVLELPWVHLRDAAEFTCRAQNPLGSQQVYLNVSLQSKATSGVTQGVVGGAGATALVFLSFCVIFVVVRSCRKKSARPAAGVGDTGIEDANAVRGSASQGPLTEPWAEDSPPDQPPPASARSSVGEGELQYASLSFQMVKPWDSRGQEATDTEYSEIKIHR
Regarding `COCCCNC(=O)CN1CCCC1c1c(C)nn(C)c1Cl` (centres undefined), the Percent Effect was -3.46%. For `Cc1ccccc1CN1CCN(CC(=O)Nc2cccnc2)CC1`, the Percent Effect is -1.61%. Still for that read-out and setting: the figure for `CS(=O)(=O)N1CCOCC2(CN(Cc3ccsc3)CCO2)C1` (centres undefined) is 5.15%; for `c1cncc(COCc2nnc3n2CCN(Cc2ccoc2)C3)c1` it is 9.78%; for `CCN1C(=O)CCC12CCCN(Cc1nccs1)CC2` (centres undefined) it is 0.513%. Same read-out and setting: with `O=C(Nc1cnn(CCN2CCOCC2)c1)c1cc(F)ccc1F` the figure was 20.5%. Turning to `O=C(N[C@@H]1CN(Cc2ccc3c(c2)OCO3)[C@@H]2CCCO[C@@H]21)C1CC1`, the Percent Effect was 0.764%.

Take `Cc1noc(Cl)c1CCC(=O)N1CCC(CC(N)=O)CC1`: the Percent Effect came to 6.68%. Still for that read-out and setting: the figure for `c1ncn(CC2CCCCN2Cc2noc(C3CC3)n2)n1` (centres undefined) is 1.81%; for `Cc1ccc(CNS(=O)(=O)CC2=NC(=O)n3cccc3C2=O)cc1` it is 4.14%. Still for that read-out and setting: with `Cn1cc(CN2CCn3cc(CNC(=O)C4CCC4)nc3C2)cn1` the figure was 2.73%. Same read-out and setting: with `CCNC(c1cccnc1)c1cc(C)cc(C)c1` (centres undefined) the figure was -1.27%; with `Cc1nc(N2CC[C@@H](NC(=O)c3cnccn3)[C@H](O)C2)c2ccsc2n1`, 15.3%; with `CC(C)C(C(=O)N1CCN(Cc2ccncc2)CC1)n1cncn1` (centres undefined), 5.43%. Take `CC1c2ncc(Cn3cncn3)n2CCN1C(=O)C1CCOCC1` (centres undefined): the Percent Effect turned out to be 0.0625%. As for `Cc1cnn(CCNCC(O)COc2ccc(C#N)cc2)c1` (centres undefined), the Percent Effect is 8.11%. Same read-out and setting: the figure for `O=C(CCc1nccs1)N1CCN(c2cccnn2)CC1` is 3.62%. On the same count and under the same terms, the figure for `CC(O)CN(CC(=O)NC(=O)NCC(F)(F)F)c1ccccc1` (centres undefined) is 6.31%; for `Cn1nccc1C(=O)N1CCOC(Cc2cccc(C(F)(F)F)c2)C1` (centres undefined) it is -3.79%. Still for that read-out and setting: with `COC(=O)C(C)(C)NC(=O)C1CC(=O)N(C)C1` (centres undefined) the figure was 9.64%.

For the next assay, the system named is Trypanosoma cruzi. The assay is described as follows: Trypanosoma cruzi phosphomannomutase and mannose-1-phosphate guanylyltransferase assay. The following applies: 10 µM. Also on record: scale not given: direction of the effect not stated beside the values. Type of assay: functional.
As to `O=C(c1cnccn1)N1CCN(Cc2ccncc2)c2ncccc2C1`, the Percent Effect is -1.54%. Same read-out and setting: with `CS(=O)(=O)N1CCCCCC1C1CCN(c2ncccn2)CC1` (centres undefined) the figure was -4.13%. Still for that read-out and setting: the figure for `Cc1noc([C@@H]2CC[C@@H]3[C@@H](CCN3S(=O)(=O)c3cccnc3)O2)n1` is -3.12%; for `COc1ccc(-c2noc(C(=O)NCCN3CCCCC3)n2)cc1OC` it is 8.25%. With `CNC(=O)[C@H]1C[C@H]2OCC[C@H]2N(Cc2ccc(C)o2)C1`, the Percent Effect is -6.02%. Still for that read-out and setting: with `N#Cc1ccc(F)c(CN2CCCC2Cn2cccn2)c1` (centres undefined) the figure was 1.39%. Same read-out and setting: with `CC(C)CN1CCC(c2nc3c([nH]2)CC(C)(C)CNC3=O)C1` (centres undefined) the figure was 3.67%; with `CSc1cc2c(cc1NC(=O)NCC(C)(C)C(N)=O)OCCO2`, -3.91%.

As for `CC(C)C1CN(C(=O)c2ccc(C(N)=O)cc2)CCS1` (centres undefined), the Percent Effect was -6.2%.

For `Cc1ccc(-c2cc(CNC(=O)N3CCOC(C)C3)on2)cc1` (centres undefined), the Percent Effect is -4.92%.

For `Cn1cc(N2CC3(CCN(Cc4cccs4)CC3)OCC2=O)cn1`, the Percent Effect stood at 2.38%. The same measure, in the same setting: the figure for `CCc1noc(C2CCN(C(=O)CCn3nc(C)cc3C)CC2)n1` is 8.55%; for `NC(=O)COc1cccc(C(=O)N2CCCC(n3ccnc3)C2)c1` (centres undefined) it is 6.41%; for `CCCc1cc(C(=O)N(C)Cc2cccc3ncccc23)n(C)n1` it is 3.25%. The same measure, in the same setting: with `CCOCC1CN(Cc2ccoc2)Cc2nn(CC3CC3)cc21` (centres undefined) the figure was -3.52%; with `Cn1nc(C2CCCN(Cc3ccsc3)C2)c2nccnc21` (centres undefined), -2.37%; with `CCS(=O)(=O)N1CCOC2(CCCN(c3ccc(C)nn3)C2)C1` (centres undefined), -1.35%. `CCN(CCC(F)(F)F)C(=O)Nc1cccc(N2CCOCC2)c1`: the Percent Effect was found to be 2.12%. On the same count and under the same terms, with `Cc1nn(C)cc1CN1CCC(C2Nc3ccccc3S(=O)(=O)N2)CC1` (centres undefined) the figure was -1.78%. The same measure, in the same setting: the figure for `COCCCNC(=O)CN1CCCC1c1c(C)nn(C)c1Cl` (centres undefined) is 2.15%; for `Cc1ccccc1CN1CCN(CC(=O)Nc2cccnc2)CC1` it is 6.95%. The same measure, in the same setting: with `CS(=O)(=O)N1CCOCC2(CN(Cc3ccsc3)CCO2)C1` (centres undefined) the figure was 7.14%; with `c1cncc(COCc2nnc3n2CCN(Cc2ccoc2)C3)c1`, 5.21%. As to `CCN1C(=O)CCC12CCCN(Cc1nccs1)CC2` (centres undefined), the Percent Effect is 2.56%. Regarding `O=C(Nc1cnn(CCN2CCOCC2)c1)c1cc(F)ccc1F`, the Percent Effect is -1.32%. Same read-out and setting: with `O=C(N[C@@H]1CN(Cc2ccc3c(c2)OCO3)[C@@H]2CCCO[C@@H]21)C1CC1` the figure was -5.99%; with `Cc1noc(Cl)c1CCC(=O)N1CCC(CC(N)=O)CC1`, 6.63%. The same measure, in the same setting: with `c1ncn(CC2CCCCN2Cc2noc(C3CC3)n2)n1` (centres undefined) the figure was -1.69%; with `Cc1ccc(CNS(=O)(=O)CC2=NC(=O)n3cccc3C2=O)cc1`, -1.77%. In the case of `Cn1cc(CN2CCn3cc(CNC(=O)C4CCC4)nc3C2)cn1`, the Percent Effect is -0.386%.

`CCNC(c1cccnc1)c1cc(C)cc(C)c1` (centres undefined): the Percent Effect was 2.15%. Regarding `Cc1nc(N2CC[C@@H](NC(=O)c3cnccn3)[C@H](O)C2)c2ccsc2n1`, the Percent Effect amounted to 2.7%. As for `CC(C)C(C(=O)N1CCN(Cc2ccncc2)CC1)n1cncn1` (centres undefined), the Percent Effect came to 0.0983%. `CC1c2ncc(Cn3cncn3)n2CCN1C(=O)C1CCOCC1` (centres undefined): the Percent Effect is 4.83%.

These data come from ChEMBL document CHEMBL3988442, “University of Dundee, Small-Polar-MMV Screening Library” (2021).
